Test results published in PubChem BioAssay AID686978 (National Center for Advancing Translational Sciences (NCATS), 2013).
Out of some 420,000 compounds screened, about 64,000 (15%) were called active. Another 27% or so got no clear call; they are omitted. The call rests on the fitted dose curve; in most records, active means well fitted inhibition curve with a large enough effect; inconclusive means small, poorly fitted or top-dose-only effect; inactive means flat fitted curve, though single readings scatter. These entries were drawn from the full list. Entries that show only a call come without a potency.
Potency means the concentration at half of the fitted maximal effect.

Assay: qHTS for Inhibitors of human tyrosyl-DNA phosphodiesterase 1 (TDP1): qHTS in cells in absence of CPT; further: nearly all actives have a fitted effect of over 55% in size
Details: DT40 Tdp1-/- hTDP1 cells, no CPT, ATP luminescence, 48 h; activity change, negative = growth inhibition: at 46.2 µM (top of the series)
In short: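 Stably hTDP1-transfected Tdp1-null chicken DT40 cells were treated with library compounds minus camptothecin and grown for at least 48 hr at 37 °C, after which cellular ATP was quantified by luminescence.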
In the case of `COc1cccc(/C=C/C(=O)OCC(=O)N2CCN(c3ccccc3)CC2)c1`, the Potency was “inactive”. In the case of `COc1cccc(NC(=O)NCCN2CCCCC2)c1`, the Potency was “inactive”. In the case of `COc1ccc(S(=O)(=O)NNC(=O)Nc2ccc(C)cc2)c(OC)c1`, the Potency was “inactive”. With `COc1cccc(NC(=O)Cc2ccc(C)cc2)c1` the Potency was “inactive”. With `O=C(CCc1ccccc1F)N1CCN(c2ccccc2)CC1` the Potency was “inactive”. In the case of `CCc1ccc(NC(=O)COC(=O)c2cccs2)cc1`, the Potency was “inactive”. In the case of `N#Cc1ccc(CSc2ncccn2)cc1`, the Potency was “inactive”. With `Cn1nc(C(F)(F)F)cc1-c1ccc(/C=C(\C#N)C(=O)c2cccc(C(F)(F)F)c2)s1` the Potency was “inactive”. In the case of `COc1cc(NS(=O)(=O)c2ccc3c(c2)OCC(C(=O)N2CCCC2)O3)cc(OC)c1` (configuration not stated), the Potency was 20.6 µM (active). In the case of `N#Cc1c(N)nc2c3c(sc(=N)c2c1N)NC(=O)CC3c1ccccc1Cl` (configuration not stated), the Potency was 13 µM (active). In the case of `COc1cc(SC#N)ccc1N=Cc1c(C)[nH]n(-c2ccc(C)cc2)c1=O`, the Potency was 3.66 µM (active). For `NNc1nnc(Cc2ccncc2)c2ccccc12`, the Potency was “inactive”. With `CCN(CC)S(=O)(=O)c1ccc2[nH]c(=O)cc(C(=O)N(C)C3CCS(=O)(=O)C3)c2c1` (configuration not stated) the Potency was “inactive”. In the case of `CC(=O)N1CCSc2ccc(S(=O)(=O)N3CCC(C)CC3)cc21`, the Potency was 14.6 µM (active). With `CC1(C)CC(=O)C=C(NCc2ccncc2)C1` the Potency was “inactive”. With `Cc1ccc(C)c(NS(=O)(=O)c2c(C)[nH]c(C)c2C(=O)N2CCCCC2)c1` the Potency was “inactive”. With `NC(=O)c1cc(-c2cccnc2)nc2ccc(Br)cc12` the Potency was “inactive”. With `Nc1ccc(Cl)c(S(=O)(=O)Nc2ccccc2Cl)c1` the Potency was “inactive”. With `CC(Sc1nnc(C2CC2)n1C1CC1)C(=O)Nc1ccc(C(N)=O)cc1` (configuration not stated) the Potency was “inactive”. In the case of `CC(=O)c1ccc(-n2nnnc2SCC(=O)N2CCN(C(=O)c3ccco3)CC2)cc1`, the Potency was “inactive”. In the case of `CCOc1ccc(N=C2NC(=O)S/C2=C\c2ccc(O)cc2)cc1`, the Potency was “inactive”. In the case of `Cc1ccc(NC(=O)CN2CCc3ccccc3C2)cc1`, the Potency was “inactive”. In the case of `CC(C)(C)OC(=O)N1CCC(C(=O)NNC(=O)c2ccc(Cl)cc2Cl)CC1`, the Potency was “inactive”. With `Cc1cc(-c2nnc(SCC(=O)Nc3ccc(F)cc3)n2N)n[nH]1` the Potency was “inactive”. In the case of `Cc1ccc([N+](=O)[O-])cc1S(=O)(=O)N1CCCN(C)CC1`, the Potency was “inactive”. In the case of `CCN(CC(=O)Nc1c(F)cccc1F)C(=O)c1ccc(Sc2nncn2C)c([N+](=O)[O-])c1`, the Potency was “inactive”. With `COc1ccccc1CNC(=O)[C@@H]1CCCN1C(=O)[C@@H]1Cc2ccccc2CN1C(=O)OC(C)(C)C` the Potency was 16.4 µM (active). In the case of `CCCn1c(NCc2ccc(N(CC)CC)cc2)nc2ccccc21`, the Potency was 8.2 µM (active). For `C/C(CC(=O)Nc1cccc(C(F)(F)F)c1)=N\NC(=O)C(=O)NCC(C)C`, the Potency was “inactive”. With `COc1ccc(CCNC(=O)COC(=O)c2ncc(Cl)c(Cl)c2Cl)cc1OC` the Potency was “inactive”. With `O=C(O)c1cccc(S(=O)(=O)Nc2ccc(O)cc2Sc2nc3ccccc3s2)c1` the Potency was “inactive”. In the case of `O=S(=O)(c1cc(Cl)ccc1Cl)N1CCN(Cc2ccco2)CC1`, the Potency was “inactive”. With `CCC(C)Cn1c(O)cc2nn(-c3nc4ccccc4s3)c(=O)c-2c1C` (configuration not stated) the Potency was 18.4 µM (active). For `O=C(NCCC1=CCCCC1)c1ccc2c(c1)N(Cc1ccccc1F)C(=O)c1ccccc1S2(=O)=O`, the Potency was 16.4 µM (active). In the case of `COc1ccccc1C(=O)NC(CCSC)C(=O)NNC(=O)c1csc(N2CCOCC2)n1` (configuration not stated), the Potency was “inactive”. In the case of `CCCN1CC=C2C(C#N)=C(N)C(C#N)(C#N)C(c3cc(OC)ccc3OC)C2C1` (configuration not stated), the Potency was “inactive”. In the case of `CCOC(=O)c1c(-c2cccc(C)c2)csc1NC(=O)c1c(-c2ccccc2)noc1C`, the Potency was 23.1 µM (active). With `COc1ccc(-n2nc3c(N4CCC(C(=O)NCc5ccccc5)CC4)nnc(C)c3c2C)cc1` the Potency was “inactive”. In the case of `CCNC(=S)N1CCN(C(=O)c2ccco2)CC1`, the Potency was “inactive”. In the case of `NS(=O)(=O)c1ccc(N=Cc2ccc(Br)s2)cc1`, the Potency was “inactive”. In the case of `Cc1cc(C)c2c(=O)n3c(nc2c1)C(CC(C)C)NC(=O)c1cc2ccccc2cc1-3` (configuration not stated), the Potency was 4.61 µM (active). For `CCOCCn1c(-c2ccccc2)nc2ccccc21`, the Potency was 18.4 µM (active). With `COc1ccc(N2C(=O)C(O)C2c2ccc(C)cc2)cc1` (configuration not stated) the Potency was “inactive”. For `Cc1cc(-c2ccc(/C=N/n3cnnc3)o2)c([N+](=O)[O-])cc1C`, the Potency was “inactive”. With `CCOC(=O)c1sc(NC(=O)CSc2ncccn2)c(C#N)c1C` the Potency was “inactive”. In the case of `CC(C)(C)OC(=O)N1CCC(c2c(C(=O)N3CCN(c4cccc(Cl)c4)CC3)cnn2-c2cccc(Cl)c2)CC1`, the Potency was 9.2 µM (active). For `CCOC(=O)N1CCN(C(=O)Cn2cnc3ccccc3c2=O)CC1`, the Potency was “inactive”. In the case of `CN(C)/C=C(/C(=O)c1ccccc1)S(=O)(=O)c1ccc(Cl)cc1`, the Potency was “inactive”. In the case of `O=C(NCc1ccco1)/C(=C/c1cccc([N+](=O)[O-])c1)NC(=O)c1ccco1`, the Potency was “inactive”. For `COc1cccc(CNC(=O)c2nnn(CC(=O)Nc3cc(Cl)ccc3C)c2N)c1`, the Potency was “inactive”. In the case of `O=C(CCNC(=O)C1CCN(S(=O)(=O)c2ccccc2)CC1)NC1CC1`, the Potency was “inactive”. For `CC1CCN(C(=O)COC(=O)c2cc(S(=O)(=O)N3CCOCC3)ccc2Cl)CC1`, the Potency was “inactive”. In the case of `N/C(=N\OC(=O)CCC1CCCCC1)c1ccccn1`, the Potency was “inactive”. In the case of `CC(C)(C)c1ccc(C(=O)C[N+]2(C)CCCc3ccccc32)cc1` (configuration not stated), the Potency was 1.58 µM (active). With `COc1ccccc1N(C)C(=O)c1cc(S(=O)(=O)N2CCc3ccccc32)cn1C` the Potency was 25.9 µM (active). With `COc1ccc(-n2nnnc2-c2nc3ccccc3s2)cc1` the Potency was “inactive”. In the case of `COc1cccc2sc(NNC(=O)c3nc4ccccc4s3)nc12`, the Potency was 6.51 µM (active). In the case of `Cc1ccc(CCNC(=O)c2ccc3c(c2)nc2n3CCC(C)C2)cc1` (configuration not stated), the Potency was “inactive”. In the case of `CC(OC(=O)CN1C(=O)COc2ccccc21)C(=O)NCc1ccc(F)cc1` (configuration not stated), the Potency was “inactive”. For `Clc1ccc(C=NC23CN4CN(CN(C4)C2)C3)cc1`, the Potency was “inactive”. In the case of `CN1CC(=O)N=C1N`, the Potency was “inactive”. For `COC(=O)C1=C(C)Nc2ncnn2C1c1ccco1` (configuration not stated), the Potency was “inactive”. With `COCCCn1c(SCc2cccc(OC)c2)nc2cc(OC)c(OC)cc2c1=N` the Potency was 16.4 µM (active). With `CCN(CC)N=Nc1cccc(NC(C)=O)c1` the Potency was 3.26 µM (active). For `C[C@]12C=CC(=O)C=C1CC[C@@H]1[C@@H]2C(=O)C[C@@]2(C)[C@H]1CC[C@]2(O)C(=O)CO`, the Potency was “inactive”. With `O=C(CCn1ccc2cc(S(=O)(=O)N3CCCC3)ccc21)NCc1cccc(Cl)c1` the Potency was 20.6 µM (active). With `O=C(O)Cc1ccc(NC(=O)C2CCCCC2C(=O)O)cc1` (configuration not stated) the Potency was “inactive”. With `Cc1ccc(NC2=NC(c3ccccc3)n3c(nc(C)cc3=O)N2)cc1` (configuration not stated) the Potency was “inactive”. For `Nc1nc(COC(=O)CCC(=O)c2ccc(Cl)cc2)nc(Nc2ccccc2)n1`, the Potency was “inactive”. For `Cc1sc2ncn(CC(=O)NCCN(C)C)c(=O)c2c1S(=O)(=O)N1CCC(C)CC1`, the Potency was “inactive”. In the case of `CCCN(CC(=O)Nc1ccccc1C)C(=O)c1ccc2[nH]c3c(c2c1)CC(C)CC3` (configuration not stated), the Potency was 20.6 µM (active). For `CCN(CC)CCn1cnc2c1c(=O)[nH]c(=O)n2Cc1ccccc1`, the Potency was “inactive”. In the case of `COc1ccc(NC(=O)CSc2nnc(-c3nnn(-c4ccc(F)cc4)c3C)o2)cc1`, the Potency was “inactive”. In the case of `Cc1nc2cc(NC(=O)CSc3nc4c(C)cccc4cc3C#N)ccc2s1`, the Potency was “inactive”. For `COc1cc(CN2CCCC(C(=O)c3ccc(SC)cc3)C2)cc(Cl)c1O` (configuration not stated), the Potency was 14.6 µM (active). With `CC1CCCN(C(=O)CN2C(=O)c3ccccc3S2(=O)=O)C1` (configuration not stated) the Potency was “inactive”. With `Cc1ccc(-n2c(SCC(=O)NCc3ccc4c(c3)OCO4)nnc2-c2cccnc2)c(C)c1` the Potency was “inactive”. With `CSc1ncccc1C(=O)NCC(c1ccco1)N1CCCCC1` (configuration not stated) the Potency was “inactive”. With `Cn1c(=O)[nH]c(=O)c2c1nc(N1CCN(C(c3ccccc3)c3ccccc3)CC1)n2CCO` the Potency was 16.4 µM (active). With `O=C(OCc1cn([C@@H]2C[C@H](c3ccc(Cl)cc3)N(Cc3cccs3)C[C@H]2O)nn1)c1ccccc1` the Potency was “inactive”. With `Cc1ccc(C(=O)NC2CC(C)(C)NC(C)(C)C2)c(C)c1` the Potency was “inactive”. In the case of `CC1(C)CC(=O)NC=C(c2ccccc2)C1`, the Potency was “inactive”. In the case of `Cc1cccc(N(C(=O)c2csnn2)C(C(=O)NCc2ccccc2)c2ccncc2)c1` (configuration not stated), the Potency was “inactive”. For `O=C(COC(=O)c1cc[n+]([O-])cc1)Nc1ccc(Cl)c(C(F)(F)F)c1`, the Potency was “inactive”. In the case of `CCOc1ccc(-c2nonc2NC(=O)c2oc3ccc(CC)cc3c2C)cc1`, the Potency was 20.6 µM (active). For `COC(C[C@@H](O)[C@H](C)[C@H](O)COCc1ccccc1)OC`, the Potency was “inactive”. In the case of `CC1CCCCN1C(=O)Cn1c(=O)oc2cc(S(=O)(=O)N3CCCCC3)ccc21` (configuration not stated), the Potency was “inactive”. For `CC(=O)Oc1ccc(C(C)=O)c2c1OCCO2`, the Potency was “inactive”. In the case of `CCc1ccc(Nc2nn3c(=O)c4cc5c(cc4nc3s2)OCO5)cc1`, the Potency was “inactive”. In the case of `Cc1cccc(CN2CCN(C3CN(Cc4cn(Cc5cc(C)cc(C)c5)nn4)S(=O)(=O)C3)CC2)c1` (configuration not stated), the Potency was 16.4 µM (active). With `O=C(O)C(c1ccccc1)N1C(=O)/C(=C\c2ccc(-c3cccc(Cl)c3)o2)SC1=S` (configuration not stated) the Potency was “inactive”. For `CC(=O)c1ccc(OC(=O)N2CCOCC2)cc1`, the Potency was “inactive”. With `CC(C)(C)C(=O)Nc1c(Br)c(C2CC2)nn1-c1ccccc1` the Potency was “inactive”. With `N#Cc1ccc(OCCN2C(=O)NC3(CCSC3)C2=O)cc1` (configuration not stated) the Potency was “inactive”. With `O=C(NCc1nnc(SCC(=O)N2CCCc3ccccc32)o1)c1ccccc1F` the Potency was “inactive”. In the case of `Cc1ccc(C(=O)Nc2ccc(C(=O)O)cc2)cc1S(=O)(=O)Nc1ccccc1`, the Potency was “inactive”. In the case of `O=S(=O)(c1ccc2nc(N3CCN(c4cccc(Cl)c4)CC3)ccc2c1)N1CCCCC1`, the Potency was “inactive”. For `CCOC(=O)C1CCN(C(=O)C2CCN(S(=O)(=O)N3CCCC3)CC2)CC1`, the Potency was “inactive”. With `COC(=O)c1ccccc1C(=O)NCc1nc(N2CCCC2)c2cccc(C)c2n1` the Potency was “inactive”. In the case of `CC(=O)Nc1ccc(S(=O)(=O)N2CCC(N(C)CCC(C)C)CC2)cc1`, the Potency was “inactive”. With `Cc1ccc(C)c(OCCC(=O)OCC(=O)c2ccc3c(c2)NC(=O)CO3)c1` the Potency was “inactive”. For `COc1ccc(C2CC(=O)Nc3c2c(=O)nc2c(C)cccn32)cc1OC` (configuration not stated), the Potency was “inactive”.
